Drawing on PubChem BioAssay (Tox21), this text covers Potency for 36 compounds.

The target of test [1] is Cytochrome P450 2D6 (Homo sapiens) (UniProt P10635). Description: Cytochrome P450 Family 2 Subfamily D Member 6 (CYP2D6) small molecule antagonists: luciferase reporter qHTS assay (AID 1671196). Further: nearly all actives have a fitted effect of over 50% in size. The method, boiled down: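 Quantitative HTS of Tox21 chemicals against CYP2D6 using a luminescent proluciferin substrate. After NADPH addition, 1 h room-temperature reaction; luminescence recorded 20 min post detection reagent.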
For orientation: Reporter assays use an easily measured gene product as a stand-in for the process of interest.

Test [2] deals with Cytochrome P450 2C19 (Homo sapiens) (UniProt P33261). Description: Cytochrome P450 Family 2 Subfamily C Member 19 (CYP2C19) small molecule antagonists: luciferase reporter qHTS assay (AID 1671197). Further: nearly all actives have a fitted effect of over 65% in size. The method, boiled down: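 P450-Glo CYP2C19 screening system; proluciferin substrate; DMSO compound stocks; 10 min RT preincubation; NADPH regeneration, 1 h at 37C; luciferin detection reagent, 20 min RT; luminescence as RLU.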

The target of test [3] is Cytochrome P450 2C9 (Homo sapiens) (UniProt P11712). Briefly: Cytochrome P450 Family 2 Subfamily C Member 9 (CYP2C9) small molecule antagonists: luciferase reporter qHTS assay (AID 1671198). Further: nearly all actives have a fitted effect of over 50% in size. The method, boiled down:
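P450-Glo proluciferin substrate with CYP2C9 enzyme; 10 min RT preincubation, then NADPH regeneration 1 h at 37C; luciferin detection reagent 20 min RT, luminescence in relative luminescence units.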

The target of test [4] is Voltage-gated inwardly rectifying potassium channel KCNH2 (Homo sapiens) (UniProt Q12809). Description: Human Ether-a-go-go-Related Gene (hERG) channel small molecule antagonists: fluorescence cell-based qHTS assay (AID 1671200). Further: nearly all actives have a fitted effect of over 50% in size. The method, boiled down: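 Thallium served as the potassium surrogate; its influx into dye-loaded U2OS cells carrying the channel was measured by fluorescence over 2 min.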
A general note: Block of hERG is tested as a sign of cardiac risk.

In test [5] the target is Cytochrome P450 3A4 (Homo sapiens) (UniProt P08684). Briefly: Cytochrome P450 Family 3 Subfamily A Member 4 (CYP3A4) small molecule antagonists: luciferase reporter qHTS assay (AID 1671201). Further: nearly all actives have a fitted effect of over 50% in size. The procedure, abridged:
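Relative luminescence units after 20 min with luciferin detection reagent served as read-out. Beforehand, CYP3A4 turned over a proluciferin substrate for 1 h at room temperature with NADPH regeneration, following 10 min compound preincubation.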

In test [6] the target is Cytochrome P450 1A2 (Homo sapiens) (UniProt P05177). Description: Cytochrome P450 Family 1 Subfamily A Member 2 (CYP1A2) small molecule antagonists: luciferase reporter qHTS assay (AID 1671199). Further: nearly all actives have a fitted effect of over 50% in size. The procedure, abridged:
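Quantitative high-throughput format using the P450-Glo CYP1A2 system. Reaction initiated by NADPH regeneration solution, 1 h at room temperature, then stopped with detection reagent; luminescence measured 20 min later.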

Records with an inconclusive call do not appear. A number with no mark means an inactive call. Active and inactive are the calls of the source. The call rests on the fitted dose curve; in most records, active means well fitted curve in the direction sought with a large enough effect in the repeat runs; inconclusive means weak or mixed curves; inactive means no such curve, though single readings can be large; an effect the other way counts as inactive or inconclusive.
Potency means the concentration at half of the fitted maximal effect.

Chain of Cytochrome P450 2C9 (Homo sapiens) (P11712 whole entry, looked up): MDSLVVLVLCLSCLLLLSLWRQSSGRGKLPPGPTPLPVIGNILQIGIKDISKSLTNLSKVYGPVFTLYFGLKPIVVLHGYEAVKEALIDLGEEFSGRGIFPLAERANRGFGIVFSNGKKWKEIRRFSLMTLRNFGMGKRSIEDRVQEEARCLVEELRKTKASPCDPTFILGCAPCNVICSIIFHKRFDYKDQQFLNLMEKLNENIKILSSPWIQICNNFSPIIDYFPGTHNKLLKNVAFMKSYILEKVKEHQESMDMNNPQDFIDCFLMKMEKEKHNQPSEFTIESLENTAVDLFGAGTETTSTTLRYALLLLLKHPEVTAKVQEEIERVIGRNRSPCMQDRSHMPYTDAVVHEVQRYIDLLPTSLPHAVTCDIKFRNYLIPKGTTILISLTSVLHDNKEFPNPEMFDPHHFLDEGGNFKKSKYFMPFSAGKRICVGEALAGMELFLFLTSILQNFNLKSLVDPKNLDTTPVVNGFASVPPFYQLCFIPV
Chain of Cytochrome P450 2D6 (Homo sapiens) (P10635 whole entry, looked up): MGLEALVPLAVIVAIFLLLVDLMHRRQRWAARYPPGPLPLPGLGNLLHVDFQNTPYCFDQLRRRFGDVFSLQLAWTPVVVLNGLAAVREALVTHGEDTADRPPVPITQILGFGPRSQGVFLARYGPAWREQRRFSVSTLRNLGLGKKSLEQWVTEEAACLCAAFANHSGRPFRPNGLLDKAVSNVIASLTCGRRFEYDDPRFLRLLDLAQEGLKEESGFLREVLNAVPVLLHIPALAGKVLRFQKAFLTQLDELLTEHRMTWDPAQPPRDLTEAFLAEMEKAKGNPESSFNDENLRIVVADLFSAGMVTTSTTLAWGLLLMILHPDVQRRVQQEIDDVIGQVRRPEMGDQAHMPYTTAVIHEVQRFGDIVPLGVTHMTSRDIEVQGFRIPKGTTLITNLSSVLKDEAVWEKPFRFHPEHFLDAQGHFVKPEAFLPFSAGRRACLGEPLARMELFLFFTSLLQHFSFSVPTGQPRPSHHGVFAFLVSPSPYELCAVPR
Chain of Cytochrome P450 1A2 (Homo sapiens) (P05177 whole entry, looked up): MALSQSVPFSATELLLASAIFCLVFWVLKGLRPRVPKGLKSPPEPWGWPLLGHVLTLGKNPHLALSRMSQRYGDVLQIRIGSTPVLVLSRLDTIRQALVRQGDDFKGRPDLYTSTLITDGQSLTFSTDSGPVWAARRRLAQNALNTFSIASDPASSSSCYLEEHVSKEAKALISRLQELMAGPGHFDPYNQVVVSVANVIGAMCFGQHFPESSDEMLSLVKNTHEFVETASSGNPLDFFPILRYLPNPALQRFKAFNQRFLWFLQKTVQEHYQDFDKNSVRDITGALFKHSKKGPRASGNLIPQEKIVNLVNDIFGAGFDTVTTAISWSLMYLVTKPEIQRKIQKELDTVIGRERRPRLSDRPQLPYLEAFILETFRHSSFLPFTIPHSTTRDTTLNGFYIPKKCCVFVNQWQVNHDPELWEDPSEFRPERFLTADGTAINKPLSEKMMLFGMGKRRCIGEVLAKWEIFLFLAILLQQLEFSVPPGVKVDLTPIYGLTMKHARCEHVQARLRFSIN
Chain of Voltage-gated inwardly rectifying potassium channel KCNH2 (Homo sapiens) (Q12809 whole entry, looked up): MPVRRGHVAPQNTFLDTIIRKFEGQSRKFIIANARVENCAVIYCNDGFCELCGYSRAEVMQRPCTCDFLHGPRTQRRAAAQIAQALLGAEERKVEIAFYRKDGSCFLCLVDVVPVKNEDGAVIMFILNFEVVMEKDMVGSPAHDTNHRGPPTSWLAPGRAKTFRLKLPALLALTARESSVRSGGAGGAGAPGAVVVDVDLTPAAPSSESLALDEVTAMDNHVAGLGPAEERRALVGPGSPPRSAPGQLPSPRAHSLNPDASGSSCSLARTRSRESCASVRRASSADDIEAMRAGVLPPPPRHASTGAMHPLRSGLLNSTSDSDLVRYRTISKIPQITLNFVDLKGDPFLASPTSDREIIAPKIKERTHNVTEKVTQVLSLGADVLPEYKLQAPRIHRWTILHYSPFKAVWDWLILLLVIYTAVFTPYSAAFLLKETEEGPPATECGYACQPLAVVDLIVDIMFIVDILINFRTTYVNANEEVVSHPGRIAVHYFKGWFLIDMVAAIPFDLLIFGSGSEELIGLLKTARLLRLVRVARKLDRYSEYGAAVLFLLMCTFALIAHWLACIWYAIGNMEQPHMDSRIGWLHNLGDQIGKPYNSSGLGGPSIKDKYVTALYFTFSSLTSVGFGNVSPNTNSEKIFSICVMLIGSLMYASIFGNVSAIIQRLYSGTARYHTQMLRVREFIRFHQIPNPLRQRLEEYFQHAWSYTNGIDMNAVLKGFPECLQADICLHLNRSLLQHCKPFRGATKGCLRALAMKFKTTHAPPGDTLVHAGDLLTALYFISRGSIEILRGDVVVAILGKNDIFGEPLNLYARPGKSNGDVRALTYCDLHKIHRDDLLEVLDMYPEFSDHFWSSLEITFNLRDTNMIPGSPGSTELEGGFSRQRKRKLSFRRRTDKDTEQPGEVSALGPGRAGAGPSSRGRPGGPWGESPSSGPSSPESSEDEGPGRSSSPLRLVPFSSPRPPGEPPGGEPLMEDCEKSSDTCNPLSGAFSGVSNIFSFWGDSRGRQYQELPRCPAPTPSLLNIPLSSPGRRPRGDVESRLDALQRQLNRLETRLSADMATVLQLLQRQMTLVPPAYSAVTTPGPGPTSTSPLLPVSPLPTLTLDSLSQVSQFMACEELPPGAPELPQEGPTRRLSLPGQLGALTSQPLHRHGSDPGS
Chain of Cytochrome P450 3A4 (Homo sapiens) (P08684 whole entry, looked up): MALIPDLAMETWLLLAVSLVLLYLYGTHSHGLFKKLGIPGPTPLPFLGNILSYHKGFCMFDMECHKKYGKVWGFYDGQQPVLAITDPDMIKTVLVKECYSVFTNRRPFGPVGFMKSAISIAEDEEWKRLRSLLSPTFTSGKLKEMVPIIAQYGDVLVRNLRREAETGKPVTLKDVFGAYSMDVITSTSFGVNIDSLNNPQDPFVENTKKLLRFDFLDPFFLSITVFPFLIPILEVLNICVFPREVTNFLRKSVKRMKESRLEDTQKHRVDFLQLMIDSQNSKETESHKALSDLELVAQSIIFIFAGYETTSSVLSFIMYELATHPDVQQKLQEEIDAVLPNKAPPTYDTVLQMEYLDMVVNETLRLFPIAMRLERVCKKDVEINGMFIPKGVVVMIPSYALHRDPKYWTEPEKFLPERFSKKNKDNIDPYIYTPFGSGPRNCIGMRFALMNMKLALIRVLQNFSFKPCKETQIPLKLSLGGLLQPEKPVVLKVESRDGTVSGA
Chain of Cytochrome P450 2C19 (Homo sapiens) (P33261 whole entry, looked up): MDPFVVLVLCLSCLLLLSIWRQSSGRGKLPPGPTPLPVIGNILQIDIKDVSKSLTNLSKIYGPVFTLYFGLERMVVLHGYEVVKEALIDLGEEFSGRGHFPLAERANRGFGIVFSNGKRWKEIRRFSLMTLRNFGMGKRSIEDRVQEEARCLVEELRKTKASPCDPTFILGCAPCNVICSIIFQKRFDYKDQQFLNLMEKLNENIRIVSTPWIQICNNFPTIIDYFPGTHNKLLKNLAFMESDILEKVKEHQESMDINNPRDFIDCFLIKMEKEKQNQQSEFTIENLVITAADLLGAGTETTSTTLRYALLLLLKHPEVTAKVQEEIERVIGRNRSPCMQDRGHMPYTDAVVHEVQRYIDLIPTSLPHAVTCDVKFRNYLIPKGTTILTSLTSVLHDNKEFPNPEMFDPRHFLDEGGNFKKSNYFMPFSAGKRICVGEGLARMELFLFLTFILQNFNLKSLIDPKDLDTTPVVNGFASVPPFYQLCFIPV

Consider `Cc1ncc(CSSCc2cnc(C)c(O)c2CO)c(CO)c1O`, for which the results for the Potency in test [1], in test [2] and in test [3] were 6.17 µM (active), 15.5 µM (active) and 8.71 µM (active), respectively. In test [4], the Potency entry was “inactive”.

Take `CC(C)=CC(=O)O`: the Potency result in test [1], in test [2], in test [3], in test [4] and in test [5] was “inactive” each time.

`N#CCc1ccccc1[N+](=O)[O-]`: the Potency in test [1] was 78.7 µM (active); in test [6], 31.3 µM (active). Further, the Potency result in test [2], in test [4] and in test [5] was “inactive” throughout.

On to `OC/C=C/c1ccccc1`, for which the Potency was 59 µM (active) in test [1], 74.3 µM (active) in test [2] and 52.6 µM (active) in test [3]. The Potency entry in test [4] and in test [5] was “inactive” throughout.

For the compound `CC(C)[N+](C)(C)CC(O)COc1cccc2ccccc12` (stereo not given), in test [1], the Potency is 4.36 µM (active). For the same compound, the Potency entry in test [2], in test [6], in test [4] and in test [5] was “inactive” in each case.

`CC(C)COC(=O)c1ccccc1O`: the Potency entry in test [1], in test [2], in test [3], in test [4] and in test [5] was “inactive” in each case.

Regarding `OCC(CO)(CO)COCC(CO)(CO)CO`, the Potency result in test [1], in test [2], in test [3], in test [4] and in test [5] was “inactive” in each case.

As to `OC[C@H]1O[C@@H]2O[C@H]3[C@H](O)[C@@H](O)[C@@H](O[C@H]4[C@H](O)[C@@H](O)[C@@H](O[C@H]5[C@H](O)[C@@H](O)[C@@H](O[C@H]6[C@H](O)[C@@H](O)[C@@H](O[C@H]7[C@H](O)[C@@H](O)[C@@H](O[C@H]8[C@H](O)[C@@H](O)[C@@H](O[C@H]9[C@H](O)[C@@H](O)[C@@H](O[C@H]1[C@H](O)[C@H]2O)O[C@@H]9CO)O[C@@H]8CO)O[C@@H]7CO)O[C@@H]6CO)O[C@@H]5CO)O[C@@H]4CO)O[C@@H]3CO`, the Potency entry in test [1], in test [2], in test [6], in test [4] and in test [5] was “inactive” in each case.

`CC1(C)OC(=O)Nc2ccc(Br)cc21`: the Potency entry in test [1] and in test [4] was “inactive” in each case. Besides, in test [2], the Potency was 17.4 µM (active).

In the case of `CCN1CCN(c2cc3c(cc2F)c(=O)c(C(=O)O)cn3C2CC2)CC1`, the Potency entry in test [1], in test [2], in test [6], in test [4] and in test [5] was “inactive” throughout.

For the compound `CCO[Si](C)(OCC)OCC`, the Potency result in test [1], in test [2] and in test [4] was “inactive” in each case. Moreover, the Potency in test [5] is 28.3 µM (active).

Take `O=C(CCOCCOCCOCCOCCC(=O)Nc1c(I)cc(I)c(C(=O)O)c1I)Nc1c(I)cc(I)c(C(=O)O)c1I`: the Potency result in test [1], in test [2], in test [6] and in test [5] was “inactive” throughout.

For `CC1=CC(C)C(C=O)C(C)C1` (stereo not given), the Potency result in test [1], in test [2], in test [6], in test [4] and in test [5] was “inactive” each time.

As for `Cc1cc(C)cc(OCC2CNC(=O)O2)c1` (stereo not given), the Potency result in test [1], in test [2], in test [4] and in test [5] was “inactive” throughout.

As for `C1C2OC2C2C1C1CC2C2OC12` (stereo not given), the Potency result in test [1], in test [6], in test [4] and in test [5] was “inactive” throughout. Further, the Potency in test [2] was 40.1 µM (active).

As for `CC(O)CN(CCCN(C)C)CCCN(C)C` (stereo not given), the Potency result in test [1], in test [2], in test [6], in test [4] and in test [5] was “inactive” each time.

For the compound `COc1ccc(COC=O)cc1`, the Potency entry in test [1], in test [2] and in test [5] was “inactive” each time. In test [6], the Potency was 63.3 µM (active).

`CCC(C(=O)NC(N)=O)c1ccccc1` (stereo not given): the Potency result in test [1], in test [4] and in test [5] was “inactive” in each case. The values for the Potency in test [2] and in test [6] were 79.6 µM (active) and 28.3 µM (active), respectively.

On to `NC(=O)Nc1nc2ccccc2[nH]1`, for which the figures for the Potency in test [1], in test [2] and in test [6] were 31.5 µM (active), 39.6 µM (active) and 39.6 µM (active), respectively. In addition, the Potency entry in test [4] and in test [5] was “inactive” throughout.

For `O=C1CC2(CCCC2)CC(=O)N1`, the Potency result in test [1], in test [2], in test [6], in test [4] and in test [5] was “inactive” each time.

As for `COC(=O)c1ccc(C(=O)OC)c(C(=O)OC)c1`, the Potency entry in test [1], in test [4] and in test [5] was “inactive” each time. Moreover, the Potency in test [2] is 39.9 µM (active); in test [6] it was 7.96 µM (active).

For the compound `CCCCCCC(CCCCCCCCCCC(=O)OCC(COC(C)=O)OC(C)=O)OC(C)=O` (stereo not given), the Potency result in test [1], in test [2], in test [4] and in test [5] was “inactive” throughout.

Take `CCCCCCCCCCCCCCCCCC(=O)OCCCCCCCCCCCCCC(C)C`: the Potency result in test [1], in test [2], in test [6], in test [4] and in test [5] was “inactive” throughout.

In the case of `CC(C)(O)C(=O)c1ccc(OCCO)cc1`, the Potency entry in test [1], in test [2] and in test [5] was “inactive” throughout. The Potency in test [6] is 35.6 µM (active).

Consider `O=C(O)CCNC(=O)c1ccc(N=Nc2ccc(O)c(C(=O)O)c2)cc1`, for which the Potency result in test [1], in test [2], in test [6], in test [4] and in test [5] was “inactive” in each case.

As to `Nc1cc(N)cc(C(=O)O)c1`, the Potency in test [1] was 35.6 µM (active); in test [2] it was 79.6 µM (active). The Potency entry in test [6] and in test [5] was “inactive” throughout.

In the case of `Cc1ccc(Nc2ccc(O)c3c2C(=O)c2ccccc2C3=O)cc1`, the Potency entry in test [1], in test [2], in test [4] and in test [5] was “inactive” in each case.

As to `C=C(C)C(=O)OCCC(C)OC(=O)C(=C)C` (stereo not given), the Potency entry in test [1], in test [2], in test [4] and in test [5] was “inactive” throughout. Further, in test [6], the Potency is 31.7 µM (active).

Consider `C=C(C)[C@H]1CC=C(C)CC1`, for which the Potency in test [1] was 35.6 µM (active). The Potency entry in test [2], in test [4] and in test [5] was “inactive” throughout.

With `C/C=C1\C(=O)C[C@H]2[C@@H]3CCC4=CC(=O)CC[C@]4(C)[C@H]3CC[C@]12C`, the Potency result in test [1], in test [6] and in test [5] was “inactive” each time. For the same compound, in test [2], the Potency was 6.2 µM (active).

For the compound `OCC(O)[C@@H](O)[C@H](O)[C@H](O)CO[C@H]1O[C@H](CO)[C@@H](O)[C@H](O)[C@H]1O` (stereo not given in full), the Potency entry in test [1], in test [4] and in test [5] was “inactive” each time. Moreover, the Potency in test [2] was 19.9 µM (active).

With `CCCCCCCCN(C)CCCCCCCC`, the figures for the Potency in test [1] and in test [4] were 64 µM (active) and 1.57 µM (active), respectively. Also, the Potency entry in test [2], in test [6] and in test [5] was “inactive” in each case.

Take `C=C[Si](OC)(OC)OC`: the Potency result in test [1], in test [2], in test [4] and in test [5] was “inactive” throughout. Further, in test [6], the Potency was 34.2 µM (active).

As to `CCCCCCCCC=O`, the Potency entry in test [1], in test [2], in test [6] and in test [5] was “inactive” in each case.

As for `O=C(O)C1CCC1`, the Potency result in test [1], in test [2], in test [6], in test [4] and in test [5] was “inactive” each time.

In the case of `O=C(O)C(O)[C@H](O)[C@@H](O)[C@H](O)[C@H](O)CO` (stereo not given in full), the Potency in test [1] is 64 µM (active); in test [2], 40.4 µM (active); in test [6], 40.4 µM (active). The Potency result in test [4] and in test [5] was “inactive” throughout.
